Screening data (PubChem)
GALK inhibitor: inhibitors of human galactokinase | Potency, µM (titrated, usually from 57.5 µM), usual class: inhibitors | Purified GALK, Kinase-Glo residual ATP luminescence | 270,000 tested, 0.007% active | P51570
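Kinase-Glo Plus luminescence measured ATP left after a 1 h room-temperature reaction. The reaction used 5 nM GALK, 100 uM galactose and 35 uM ATP at pH 8.0 (20 mM HEPES, 5 mM MgCl2, 60 mM NaCl, 1 mM DTT, 0.01% BSA).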
Gal4-VP16 FLuc: counter-screen for ROR gamma inhibitors: Gal4-VP16 reporter; 310,000 tested, 3.5% active; Drosophila S2 Gal4-VP16 UAS-luciferase, luminescence, 20 h; AID 2546; Potency, µM (titrated, usually from 53.6 µM), most hits filed as inhibitors;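 further: Gal4-VP16 expression switched on by copper sulfate through the metallothionein promoter; nearly all actives have a fitted effect of over 50% in size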
FBPA coupling cs: inhibits coupling enzyme system, counter-screen for aldolase hits. coupling enzyme system counterscreen, AmpLite Red fluorescence. activity change, negative = inhibition, % at 58.2 µM, hits read low. 290,000 tested, 0.67% active. AID 2472; in the data active means activity change below about -30%
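Final compound at 57.5 uM, incubated 10 min at RT with coupling enzyme reagent (glyceraldehyde-3-phosphate), then 20 min with substrate and AmpLite Red detection. Fluorescence read at 525/598 nm; tests interference with the coupling assay, not aldolase inhibition.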
TrxR1 substrate: substrates of rat thioredoxin reductase 1 | O89049 | purified TrxR1 substrate turnover, NADPH consumption readout | Potency, µM (highest dose often 114 µM) | 390,000 tested, 0.01% active | AID 588456; further: nearly all actives have a fitted effect of over 50% in size
Target sequence (O89049 whole entry, looked up): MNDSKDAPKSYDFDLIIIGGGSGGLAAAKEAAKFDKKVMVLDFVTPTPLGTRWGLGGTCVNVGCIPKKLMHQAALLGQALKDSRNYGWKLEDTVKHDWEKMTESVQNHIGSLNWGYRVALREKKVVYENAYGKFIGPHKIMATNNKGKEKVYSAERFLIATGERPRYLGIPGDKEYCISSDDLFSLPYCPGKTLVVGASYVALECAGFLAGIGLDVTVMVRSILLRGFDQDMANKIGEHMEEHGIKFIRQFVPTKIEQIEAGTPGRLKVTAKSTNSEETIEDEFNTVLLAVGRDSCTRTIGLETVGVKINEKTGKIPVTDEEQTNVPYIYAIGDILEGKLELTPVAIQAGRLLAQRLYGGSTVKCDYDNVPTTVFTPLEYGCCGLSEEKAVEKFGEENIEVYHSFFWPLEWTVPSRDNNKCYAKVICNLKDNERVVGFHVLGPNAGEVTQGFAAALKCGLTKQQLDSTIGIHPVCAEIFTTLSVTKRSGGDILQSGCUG
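Rat TrxR1, dispensed at 90 nM, was prereduced with 400 uM NADPH (final) for 5 min at ~22 deg C, then incubated with compound 15 min before 400 uM selenite. A first-read NADPH fluorescence drop versus no-compound background flagged substrates.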
RORgamma inh: blocks mouse ROR gamma transcriptional activity. 310,000 tested, 5.4% active. AID 2551. Drosophila S2 Gal4-RORgamma UAS-luciferase reporter, 20 h. P51450. Potency, µM (highest dose often 53.6 µM), hits mostly inhibitors; further: nearly all actives have a fitted effect of over 60% in size
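Compounds are pin-transferred onto Drosophila Schneider cells expressing a copper-inducible Gal4–ROR gamma transactivation domain fusion. After 1 hr, copper sulfate is added to 700 uM final; luciferase is read 20 hr later.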
rTrxR1 inhibitor: blocks rat thioredoxin reductase 1. O89049. recombinant rTrxR1, NADPH fluorescence consumption, selenite substrate. Potency, µM (series often up to 114 µM), hits mostly inhibitors. 390,000 tested, 1% active; further: nearly all actives have a fitted effect of over 65% in size
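Rat TrxR1 (90 nM in the dispensed reagent) was pre-reduced with 400 uM NADPH for 5 min at room temperature, then incubated with compound for 15 min. After 400 uM selenite was added, NADPH fluorescence (Ex 340/Em 450 nm) was followed for 8 min.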
Hits are given with their value; . = inactive; ? = inconclusive; / = not tested or not shown; ! = repeats disagree; [ ] = another dose, or the depositor's remark. In the library only some 5.9% were active in any assay of this set; here they are far more common. Unless noted, the call rests on the fitted dose curve; in most records, active means well fitted curve in the direction sought with a large enough effect; inconclusive means small, poorly fitted or top-dose-only effect, or another doubt; inactive means no such curve, though single readings can be large; an effect the other way counts as inactive or inconclusive.

SMILES	GALK inhibitor	Gal4-VP16 FLuc	FBPA coupling cs	TrxR1 substrate	RORgamma inh	rTrxR1 inhibitor
CCc1ccc(OCC(=O)Nc2ccncc2)cc1	.	3.5µM	.	.	.[1.91 µM]	.
O=C(NNC1=C(C(=O)C(F)(F)F)CCC1)c1cccnc1	.	11µM	.	.	7.1µM	.
CC(=O)c1cccc(NC(=S)NC(=O)c2cccc(Cl)c2)c1	.	10µM	.	.	2.8µM	?
O=C(COC(=O)/C=C/c1ccc(F)cc1)NC1CC1	/	/	/	.	/	.
C=CCNC(=S)/N=c1/ccccn1CC	.	.	.	.	10µM	.
COc1ccc(/C(=N/OC(C)=O)c2nccc3cc(OC)c(OC)cc23)cc1OC	.	.	-32	.	.	.
Cc1ccccc1NC(=O)c1ccno1	.	.	.	.	.	.[0.457 µM]
CC1=Nc2ccc(C)cc2/C1=C/c1c(N)n2oc(C)cc2nc1=O	.	.	.	.	.	.
O=C(NC(=S)NCCc1ccccn1)c1ccccc1	.	.	.	.	12.6µM	.
O=C(CCC(=O)N1CCCCC1)Nc1ccc(Cl)c(Cl)c1	.	.	/	.	.	.
CCOC(=O)Nc1nc(-c2ccccc2)c(C(=O)c2ccccc2)s1	.	.	.	.	13µM	.
COc1ccc(NC(=O)CC2C(=O)N(c3cccc(OC)c3)C(=O)N2C(C)C)cc1 (stereo not drawn)	.	.	.	.	.	.
O=S(=O)(c1ccccc1Br)N1CCN(c2nc(-c3ccccc3)nc3ccccc23)CC1	/	/	/	.	/	.
Cc1cc(NC(=O)CCC(=O)N(CC(=O)NC2CCCC2)c2ccccc2)no1	.	.	.	.	.	.
CCN(CC)c1ccc(/C=C/c2cc(Cl)nc3ccccc23)cc1	/	/	/	.	/	.
CCCCC(=O)NC(=S)NNC(=O)CC	.	.	.	.	7.9µM	.
COC(=O)C(=O)C/C(=N/Nc1ncnc2ccccc12)c1ccc(Cl)cc1	.	?	.	.	11.2µM	.
Cc1sc2nc(N3CCOCC3)[nH]c(=O)c2c1-c1ccccc1	/	.	.	.	.	.
CCN(CC)CCCN=Cc1c(-c2ccccc2)[nH]n(-c2nc3ccccc3s2)c1=O	.	.	.	.	?	.
C/C(=N\NC(=O)c1ccccc1N)c1ccc(NC(=O)Cc2ccccc2)cc1	.	.	.	.	.	.
COc1cc(SC)ccc1C(=O)Nc1ncc(C)s1	.	?	.	.	2.5µM	.
CCOc1ccc(CC2NCCc3cc(OCC)c(OCC)cc32)cc1OCC (stereo not drawn)	.	.	.	.	.	50µM
COc1cccc(CN(C)S(=O)(=O)c2cccs2)c1	.	.	.	.	.	.
COc1cccc(-c2csc(NNC(=O)c3cccs3)n2)c1	.	10µM	.	.	2.24µM	.
CN(C)c1ccc(/C=C2\C=Cc3ccccc32)cc1	/	/	/	.	/	.
SMILES	GALK inhibitor	Gal4-VP16 FLuc	FBPA coupling cs	TrxR1 substrate	RORgamma inh	rTrxR1 inhibitor
N/C(Cc1ccc(Cl)cc1)=N\OC(=O)c1cccc2ccccc12	.	10µM	.	.	?	.
O=C(NC(=S)NCCc1ccccn1)c1ccco1	.	.	.	.	?	.
COC(=O)c1cccc(N2CCCC2=O)c1	.	.	.	.	.	.
CC(C)(C)C(=O)NC(=S)NCc1ccccc1	.	?	.	.	7.1µM	?
Fc1ccc2nc(Nc3nc4c(F)cccc4s3)sc2c1	.	5.6µM	.	.	2µM	.
O=C(Cc1ccccc1)Nc1cccc(C(=O)O)c1O	.	10µM	.	.	.	.
CCOCCCNC(=S)NCCc1ccccc1	.	13µM	.	.	11µM	.
COc1ccc(C(=O)NC(=S)Nc2ccc(CN3CCCCC3)cc2)cc1Cl	.	?	.	.	20µM	.
O=C(Nc1ccc(F)cc1Cl)C1CCN(c2ncnc3c2nc2n3CCCCC2)CC1	/	/	/	.	/	.
Cc1ccc(Nc2nc(Cl)nc(N(C)C#N)n2)cc1	.	.	.	.	.	.
Cc1n[nH]c(=S)n(NC(=O)CC(=O)Nn2c(=S)[nH]nc(C)c2=O)c1=O	.	.	-43	.	.	.
COc1cc(/C=C/C(=O)c2cccc([N+](=O)[O-])c2)cc(OC)c1OC	/	?	.	.	16µM	?
COc1ccc(/C=C/C(=O)NCC2COc3ccccc3O2)cc1OC (stereo not drawn)	.	.	.	.	.	.
Cc1cc(C)c2c(=O)n(CC(=O)Nc3cccc(Cl)c3C)sc2n1	.	3.2µM	.	.	?	.
CC(C)NC(=S)N/N=C/c1sc(N2CCCCC2)nc1-c1cccs1	.	?	.	.	1.4µM	.
COc1ccc(/C=C2/Sc3ccc(C(=O)N4CCc5ccccc5C4)cc3NC2=O)cc1	.	.	.	.	.	.
CC(C)c1ccc(C(O)c2nc3ccccc3n2C)cc1 (stereo not drawn)	.	.	.	.	.	.
O=S(=O)(CCSc1nc2ccccc2s1)c1nc2ccccc2s1	.	16µM	.	.	7.1µM	?
O=C(N/N=C/c1ccsc1)c1ccccn1	.	.	.	.	.	.
CCOC(=O)NC1(NC(C)C)Oc2ccccc2O1	.	.	.	.	.	.
CC(C)(C)CC(=O)NC(=S)NCCc1ccccc1	.	10µM	.	.	7.1µM	.
O=[N+]([O-])C(/C=C(\Cl)[N+](=O)[O-])=C1N(Cc2ccc(Cl)nc2)CCN1Cc1ccc(Cl)nc1	.	?	.	.	?	1.8µM
CCOc1cc(/C=C2\C(=O)ON=C2C)ccc1OCc1ccccc1	.	?	.	.	?	?
Cc1ccc2nc(-c3ccccc3)c(CN3CCN(c4ccccc4F)CC3)n2c1	.	?	.	.	8.9µM	.
O=C(NCCN1CCOCC1)C1CCN(c2ncnc3c2sc2cccc(F)c23)CC1	.	14µM	.	.	.	.
CCN(C(=O)CSc1nc2n[nH]c(C)c2c(=N)n1-c1ccc(Cl)c(C)c1)c1cccc(C)c1	.	?	.	.	13µM	.
Cc1cccc(C(=O)NNC2=C(C(=O)C(F)(F)F)CCC2)c1O	.	10µM	.	.	6.3µM	.
C=C(C)Cn1c(CCCNC(=O)CC)nc2ccccc21	.	.	.	.	.	.
COCCNc1nc2c(c(=O)n(C)c(=O)n2C)n1Cc1cccc(C(F)(F)F)c1	.	3.2µM	.	.	.	.
